These results are taken from PubChem BioAssay AID1508600 (Functional Genomics Laboratory (NCATS/FGL), 2020).

Screen size: about 53,000 sequences; about 3,700 (7%) were called active. Shown is part of a subset that was picked to be rich in actives. Unmarked numbers belong to inactive results.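 Rule for the calls: active = gene knockdowns whose robust z-score for IL-1 alpha signal is at least 2 or at most -2, so actives lie on both sides; inactive = the rest.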

A short description of this test: Components of the Cytosolic LPS Sensing Pathway: Gene Identification via Genome-wide siRNA Screen.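 Note: robust z of the log signal after scaling to non-targeting control siRNA wells of the plate.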 To be noted: RAW264.7 macrophages, IL-1a HTRF, actives lie on both sides, screened at 100 nM (by protocol), cells primed 5 h with Pam3CSK4 first. Summed up: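 Three distinct siRNAs per gene were tested singly at 100 nM in RAW264.7 macrophages. Following Pam3CSK4 priming and 24 hour LipidA transfection, IL-1a secretion was read by HTRF.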
As for GCCCUACCCUCAUCAUAAATT against Tmem94, the z-score is -1.36.
As for GGUUUCCAGUAAGAUCUUATT against Mdn1, the z-score is 2.21 (active).
The value for GGACAUGAAAGAAACGGUGTT against Bbc3 was -0.282.
The value for GGCAGUAGCCUUGUCUGUCTT against Prrx2 was -1.42; that for GGACAAGUGCCUCUCACCATT against Glis2 was -3.25 (active); that for “GGUGACUGAAAUCAAACACTT against Il9r” was -1.71.
For the sequence GGUUAAAAUGCCAUAACAATT against Ksr1, the z-score is -1.26.
The figure for GGAACUUCAUCCAAACUGATT against Ap4m1 is -0.12; for GGUCAUAGAGACAGACUACTT against Lcn12 it is -0.378.
The value for CGACUACCAACAGUUCAUATT against P2rx6 was 1.14; that for GCUUGCUAGAUUGGUGUUGTT against Arhgap17 was 3.32 (active); that for GGGUGUCACAAAAUAAAAUTT against Sigirr was -0.245.
As for CGGAUAUCCACAAAUAUCGTT against Atp1b3, the z-score is 0.508.
The value for GUUCUUUUUCUUCGGUUCCTT against Olfr1020 was 0.769.
For CGUACAUCAGAAUGUUAAUTT against Fkbp4, the z-score was 1.46.
The figure for CCUACAACAGAUGUGCAGCTT against Fam222b is -1.82; for GCUCCGGAACAGAUAAAACTT against Kat14 it is -0.485; for GGCAGUACUGUCCAGAUGATT against Gsdma2 it is -2.12 (active).
The figure for GGACGAGAACGAUAAUUACTT against Dsc2 is 0.335.
The value for GGAAUUCUGACGUGAAGAATT against Olfr13 was -0.987; that for CCUUAAUCCAAACAAGUCUTT against Ncl was 1.08; that for GGAUGACUGAAUGAUGGGATT against Tcl1b5 was -2.15 (active).
GGCCAACACUCAGAAAAGGTT against Zfp474: the z-score is 1.59.
As for GGAAGAAUUUGACAACCGCTT against Mrps18c, the z-score was 0.583.
The figure for GCCGUACCAUGUAAUGCCATT against Naa60 is -2.05 (active); for GGCAUCACUGGUAAACAUUTT against Frzb it is -0.196; for GGGCUGUUCCAUUUCUUUATT against Atcay it is 0.727.
For the sequence GGACCGGUUUAUUUGGCGGTT against Mmp2, the z-score was 3.43 (active).
Regarding GGAUCACUUUGACCACAACTT against Rab31, the z-score is 1.43.
In the case of GGAUUAUCAUGGUUUGAUCTT against Elp4, the z-score was 0.938.
As for GCGUAAGGAAUUGUCUAACTT against Hoxd12, the z-score was 4.05 (active).
The figure for CGAGAAUUACAGACACUUGTT against Noc4l is 0.962.
For CCUUAAACAGCUUUUCAGATT against Dync2h1, the z-score was 0.472.
Take GGUGGAAAAGUGAAAAAGGTT against Ddx18: the z-score is 0.158.
For GGUGAUGAUGUCAUACAAATT against Cav1, the z-score is 3.12 (active).
CGAAAAUCUUCUGGCUCACTT against Llgl2: the z-score is -0.922.
For GCCUGUUUGGUAUUCUUCCTT against Olfr832, the z-score is -1.19.
The figure for GGAUUUCUUCUUAUGAUGATT against Khnyn is -1.21.
For the sequence GCAUCAGAUUAUCUCACUGTT against Mtrf1l, the z-score was 0.261.
Turning to GCAGAAAUACUGGCGAAUATT against Gm9725, the z-score was 0.607.
GGCUGCUCGAAUCAGUCAUTT against Slc27a3: the z-score is 0.237.
For the sequence GUUCCUGCUGAUCAAGGACTT against Nsmce3, the z-score is 0.2.
The figure for CCAUUCAUACCAUACCUGUTT against Tmem50a is -0.521.
Take GCAGAAAGCACACUCCUACTT against Psors1c2: the z-score is -2.02 (active).
The value for GGCUUCUAAGCAUACUCAGTT against Iqsec1 was -0.257.
As for AUGGUGCUGUUUUAUUUGUTT against Olfr671, the z-score is -0.807.
As to CGUGAUUUCAUGCUGUGGCTT against Tal2, the z-score is -2.19 (active).
The value for GCAUGUUUCUAAACUUAGUTT against Sh3rf2 was -0.432; that for GGUUGACGAAAUGACUAUATT against Adh4 was -0.105; that for CCUGUCCUGAUGGUGAAACTT against Serpinb3c was 0.619.
As to GGAAUACCAUGUUACAAUUTT against Reln, the z-score is 0.816.
Take GGCAGGCAAUUCAAACAAUTT against Orm1: the z-score was -1.24.
The figure for GGAGUUGAGGUGAUUAUCUTT against Olfr1222 is -2.33 (active); for GGUUCUGAAAGAGUGUUAGTT against Htatsf1 it is -1.58; for “GAACACAAAUCUAGUAGACTT against Olfr1109” it is 0.278.
Consider GCGAUACAACUCUUAUGACTT against Dennd5b, for which the z-score is -0.521.
GGACAAUGCAGUGCUGAAATT against Car2: the z-score was 3.37 (active).
With GCCAGUUUCCAGUCCUUGUTT against Dppa5a, the z-score is -0.2.
Regarding GCUUCUUCUGUGAACUUCCTT against Olfr854, the z-score was -0.939.
For GGCUGUGACUAUGUUGUGCTT against Top3b, the z-score was -2.15 (active).
For the sequence GGAGAGAGGAUAAGUCACATT against Jsrp1, the z-score is -1.44.
The figure for GGGCACCUAGUUUCCAUGATT against Cox7b is -0.385.
With GCUAAUCUAUCCGUGUCCUTT against B3gnt3, the z-score was -0.522.
As to GGAUGAAGCCUUCAUCAGGTT against Adcy6, the z-score is 0.0162.
With GGAAGUUUUGGCUUAGGCATT against Tmco5b, the z-score is 1.58.
Take CCGCAUGGAGCAUCUAAUATT against Tuft1: the z-score is 0.04.
The figure for GGAAGAAGUAGACCUGUCUTT against Aar2 is -2.36 (active); for “GGAAUUCAGCUUUGUGCAATT against Asl” it is 0.764; for GGAUGAAGGGACGAAUUCATT against Pcdha6 it is 0.635.
Regarding GCAAAAGUAGAAGAACAACTT against Ccnt1, the z-score was -0.172.
Regarding GCAUGCCUAAAUUUGGGACTT against Fyb, the z-score is 0.805.
On to CCUUGUAGCUCUGAGGAUATT against Teddm3, for which the z-score was -0.529.
GGCCUUCAUGGAUUAUACCTT against Serpinb9: the z-score is 2.09 (active).
The value for GCCAUCAACAGCAUUUACATT against Glt8d2 was -0.455; that for GCAAAAGUGUAUCAUGAUGTT against Olfr1052 was -2.17 (active); that for GGCUUUGUCGUUAAUUUUUTT against Auh was 0.322.
As to CCCAAGAAACUUCGCUUCCTT against Ehmt1, the z-score was -0.551.
Regarding “GCCGUUAAACAGUUCUCCCTT against Cyb561a3”, the z-score was -0.455.
Turning to GGUGUUGUAAAAUUCCUCATT against Ncoa7, the z-score was -2.08 (active).
The value for GCUCUGAACUCAAUAAUAATT against Atg7 was -0.875; that for CGUUUGUUACUCUUCAGCUTT against Olfr1461 was -1.07.
The figure for GGACAUUGUCAAUAUGCUCTT against Pygm is 0.633; for GGCUAUUGUACAACUUAUATT against Pafah1b2 it is 2.1 (active).
GGGCUGCUCACAAUUUAUATT against Tmem135: the z-score is 1.17.
In the case of CCACAAGUUCCACACUCCATT against Olfr1163, the z-score is 0.42.
In the case of GGACUGGUUCUUCAGUACCTT against Cradd, the z-score was 2.21 (active).
Consider GGAGACGAGAGGAUCCUCUTT against Chga, for which the z-score is -1.56.
As for GGAGGAACUGGAUUCUUACTT against Eps8l3, the z-score was -0.348.
The figure for GGGACAGAAAGGAAAGACUTT against Ndufb4 is 0.0331.
For GGAGAUAAUAAUGAAGUCGTT against Sec11c, the z-score was 0.353.
With GGGAUUCUGUCUGCACUGUTT against Olfr1145, the z-score was -2.51 (active).
GGGAGGAGAAAAAUAUUCUTT against Olfr1094: the z-score is -1.5.
On to GGUAAAGAUCCAGUGCCGCTT against Tbc1d10c, for which the z-score is -1.02.
On to GGCCUUACCAAAUGGAAGUTT against Ifih1, for which the z-score is 2.89 (active).
Consider GCACCGAGUGGAAUAAUCATT against Lrp12, for which the z-score is 3.44 (active).
As to CGCCUACAGCUCUAUCUUATT against 2700062C07Rik, the z-score is 1.05.
In the case of GCUUACCUUUGGAUUCAAATT against Cd68, the z-score was -0.446.
As to GGAUGAAGACAGUCAAAUGTT against Lypd3, the z-score is 0.261.
On to GGUUCUCUACAAAGUAAGUTT against Slc35e1, for which the z-score was -0.0459.
Consider CCUUGAAAAGUCUAAACGUTT against Tmod2, for which the z-score is 0.375.
For GGCUCAUGUAAGAUAAUUATT against Kcns3, the z-score was -1.03.
In the case of CCGCUUUCUUGCCAUUCACTT against Olfr576, the z-score is -0.266.
For GAAGGCCAAUGAUCGGGAGTT against Neurog3, the z-score is -2.1 (active).
As to GGACGAAGACACCAAAGUGTT against Camk2a, the z-score was -1.31.
The value for GGAAUAUGCUGCAAAAAUCTT against Camk2g was -1.58; that for GCUGAGGCAAUUUCAACUUTT against Ctla4 was 0.169.
As to CCAAAGGGAAGAGUUAUGCTT against Tmem126b, the z-score was 2.34 (active).
Turning to CGCAGUCAAAUUUGAAAGUTT against Car5b, the z-score was 0.775.
